AMA1 RON2 block – qHTS for Inhibitors of AMA1-RON; Towards Development of Antimalarial Drug Lead: Primary Screen; Plasmodium falciparum AMA1 (3D7) - RON2 peptide interaction; AlphaScreen AMA1-biotinylated RON2 peptide binding; Potency, µM (series often up to 58.2 µM), without a hit: at the highest dose activity change, negative = inhibition, actives largely listed as inhibitors; 360,000 tested, 0.2% active; AID 720542, 2013;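 also: potency is read from the fitted curve at half-maximal effect; 0% = vehicle wells and -100% = peptide control; nearly all actives have a fitted effect of over 45% in size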
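AMA1 (3D7) with his tag at 25 nM final met compounds first, then biotinylated RON2 peptide at 25 nM; detection used donor plus acceptor beads, 10 µg/mL apiece, read by AlphaScreen after 30 min at room temperature.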
Pf growth 96h – Primary qHTS for delayed death inhibitors of the malarial parasite plastid, 96 hour incubation; P. falciparum luciferase reporter growth, 96 h; Potency, µM (highest dose often 28.7 µM), inactives show at the top dose activity change, negative = inhibition, most hits filed as inhibitors; 320,000 tested, 6.9% active; AID 504834, 2011; also: potency is read from the fitted curve at half-maximal effect; % is scaled to controls: 0 for no effect and ±100 for the full control effect
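96 h incubation, 37 C, 5% CO2, of luciferase-reporter P. falciparum-infected RBCs (2% hematocrit, 0.05% parasitemia final) with test compounds; endpoint luminescence.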
SARS PLP yeast – qHTS of Yeast-based Assay for SARS-CoV PLP | Potency, µM (highest dose often 32.9 µM), without a hit: top-dose activity, positive = growth rescue, usual class: activators | S. cerevisiae expressing SARS-CoV PLpro, growth rescue | 330,000 tested, 0.19% active; calls by dose curve; also: potency is read from the fitted curve at half-maximal effect; 0% is about no effect; nearly all actives have a fitted effect of over 55% in size
Pf growth 48h – Primary qHTS for delayed death inhibitors of the malarial parasite plastid, 48 hour incubation | P. falciparum luciferase growth in erythrocytes, 48 h | Potency, µM (highest dose often 28.7 µM), for inactives: top-dose activity change, negative = inhibition, most hits filed as inhibitors | 310,000 tested, 5.9% active | AID 504832, 2011; also: potency is read from the fitted curve at half-maximal effect; % is scaled to controls: 0 for no effect and ±100 for the full control effect
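Erythrocytes infected with P. falciparum carrying an integrated firefly luciferase reporter (2% hematocrit, 0.1% parasitemia final) were exposed to compounds in RPMI 1640 with 0.5% Albumax at 37 C, 5% CO2. Growth inhibition was scored as reduced luminescence.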
CHX counter – Cycloheximide Counterscreen for Small Molecule Inhibitors of Shiga Toxin | cell reporter, cycloheximide protein synthesis inhibition counterscreen | 300,000 tested, 12% active | max response, %; in the data active = max response mostly above about 13%, no sharp cut-off; inactive = mostly below about 14%; also: read at 38.3 µM for the half of the compounds with a filed dose; 0% is about no effect
Shiga toxin inh – A qHTS for Small Molecule Inhibitors of Shiga Toxin. Vero cells, Shiga toxin protein synthesis inhibition reporter. inhibition, % at 38.7 µM. 290,000 tested, 9.2% active. AID 2315, 2010; in the data active = inhibition mostly above about 28%, no sharp cut-off; inactive = mostly below about 43%; also: 0% is about no effect
* marks the source's active call; other numbers are inactive results; i = inactive; ? = inconclusive; · = no result given; [ ] = remark or other dose. An excerpt weighted towards active compounds, which were near 19% of everything screened. Unless noted, calls follow the shape of the dose curve; as a rule, active = well fitted curve in the direction sought with a large enough effect; inconclusive = small, poorly fitted or top-dose-only effect, or another doubt; inactive = no such curve, though single readings can be large; an effect the other way counts as inactive or inconclusive.

SMILES	AMA1 RON2 block	Pf growth 96h	SARS PLP yeast	Pf growth 48h	CHX counter	Shiga toxin inh
COc1ccc(-n2c(COc3cccc4ccccc34)nnc2SCC(=O)NCc2ccco2)cc1	-15%	-23%	1%	2.9µM*	25*	67
Cc1cc(NC(=O)CCC2CCCCC2)no1	4%	-85%	-11%	-27%	25*	61*
CCOC(=O)c1cnc[nH]c1=O	8%	·	·	·	·	·
COc1cccc(C2=NC(C)(C)NC(c3ccccc3O)C2)c1 (stereo not drawn)	-18%	0%	-8%	9.3µM*	34*	56*
O=C(NCCN1CCC(Cc2ccccc2)CC1)C1CCN(S(=O)(=O)N2CCC3(CC2)OCCO3)CC1	9%	-125%	-1%	?	-2	-6
Cn1c(CN2CCCC2)nc2cc(NC(=O)C3CCCCC3)ccc21	16%	11%	-2%	2%	2	-1
CO/N=C/C(C#N)=C/c1cc(C(=O)c2ccccc2)cn1C	-4%	2.9µM*	5%	?	5	-5
CC1(C)C2CCC(CN)C1C2 (stereo not drawn)	0%	·	·	·	·	·
CCOc1ccc2[nH]c(=O)c(CN(CCc3ccccc3)C(=O)c3cnccn3)cc2c1	0%	23%	1%	4%	-3	-10
Cc1cccc(NC(=O)Nc2cc(C)cc(C)n2)c1	-3%	-5%[5.75 µM]	1%	159%	65*	148*
O=C1NC(=Nc2ccccc2)S/C1=C/c1cccnc1	-7%	29%	2%	8%	15	23
CC(C(=O)Nc1ccccc1-c1ccccc1)N1CCN(Cc2ccccc2)CC1 (stereo not drawn)	-21%	?	-1%	13µM*	-3	-13
COc1ccc(C2C=C3CNS(=O)(=O)C3CC2OC(=O)c2cccc(C)c2)cc1 (stereo not drawn)	·	·	·	·	-6	-8
O=C(O)CC1NCCc2ccccc21 (stereo not drawn)	9%	48%	1%	50%	1	-1
Cc1oc(=O)c(NC(=O)c2cccc(Cl)c2)cc1C(=O)c1ccccc1	10%	49%	-29%	?	31*	68*
O=C(N/N=C/c1ccc2cccc(OCc3ccccc3)c2n1)c1ccc(Br)cc1	28%	-1%	1%	-22%	18*	38
COC(=O)c1ccc(NC(=O)c2ccc(F)cc2)o1	-1%	9%	-4%	74%	5	35
O=C(CCc1nnc(-c2ccsc2)o1)N1CCCCC1CCn1ccnc1 (stereo not drawn)	-3%	i	0%	33%	6	21
COc1ccc(CNC(=O)N2CCN(c3ccc(F)cc3)CC2)cc1	7%	0%	1%	15%	-2	-1
COC(=O)[C@]1(Cc2ccccc2)N[C@H](c2ccc(-c3ccc(Cl)c(Cl)c3)cc2)[C@@H]2C(=O)N(C)C(=O)[C@@H]21	-10%	9.3µM*	0%	5.9µM*	·	·
O=C(Nc1nc2ccc(S(=O)(=O)N3CCOCC3)cc2s1)c1cccs1	-13%	?	-1%	-13%	18*	39*
O=C(O)c1cc(N/N=C/c2ccc(N3CCOCC3)cc2)ccc1Cl	0%	390%	0%	203%	59*	137*
O=C(NC(=S)N1CCOCC1)c1cc2ccccc2o1	45%	6%	0%	29%	12*	70*
O=C(Cc1ccc(S(=O)(=O)N2CCOCC2)s1)OCc1ccc(Cl)cc1	-6%	?	0%	?	·	·
O=C(CSc1nnc(-c2ccc(Br)cc2)n1CCc1ccccc1)NC1CCS(=O)(=O)C1 (stereo not drawn)	-9%	-25%	27%	-7%	-2	13
SMILES	AMA1 RON2 block	Pf growth 96h	SARS PLP yeast	Pf growth 48h	CHX counter	Shiga toxin inh
CCN(CC(=O)Nc1c(F)cccc1F)C(=O)CCSc1ccc(F)cc1	17%	-2%	1%	?	·	·
CCOC(=O)C1(CCc2ccccc2)CCN(Cc2cccc3c2OCO3)CC1	-5%	i	-2%	?	0	-5
CCCCNC(=O)C1CCN(S(=O)(=O)N2CCCCCC2)CC1	-22%	·	14%	-5%	-7	-12
C/C(CC(=O)Nc1ccc(Cl)cn1)=N\NC(=O)Cc1cccs1	53%	20%	1%	17%	13*	26
CN(C)S(=O)(=O)c1ccc2nc(NC(=O)c3cccnc3)sc2c1	1%	?	·	-4%	29*	107*
CC(/C=C/c1ccco1)=N\NC(=O)c1cc(Cl)ccc1O	37%	3%	?	-18%	27*	91*
Nc1cc(C(=O)O)ccc1N1CCCCC1	-10%	-22%	-24%	-10%	-3	3
CC1C(=O)NN=C1C(=O)N/N=C\c1ccc(O)cc1O (stereo not drawn)	-11%	24%	?	?	24*	30
COC(=O)c1ccc(C)cc1C1CN=NC12Cc1cc(C)ccc1C2=O (stereo not drawn)	-18%	·	·	·	·	·
Cc1ccc(C(=O)NC(C)(COc2nonc2C)COc2nonc2C)cc1	10%	·	-1%	12µM*	-2	-23
COc1cc(/C=C(/C#N)c2nc3ccccc3[nH]2)ccc1OCC(=O)Nc1ccccc1C(C)C	1%	9.3µM*	-2%	?	2	32
O=C(O)C1CCC(NSc2ccccc2[N+](=O)[O-])CC1 (stereo not drawn)	-18%	0%	-3%	31%	-1	7
C=CCn1c(NS(=O)(=O)c2ccccc2)c(S(=O)(=O)c2ccc(C)cc2)c2nc3ccccc3nc21	17%	?	?	3.3µM*	9	16
Cc1ccc(NC(=O)CN(C)CC(=O)Nc2ccccc2-c2ccccc2)cc1	11%	13µM*	-3%	?	-1	-9
CNC(=O)c1cc2cc(OC)ccc2oc1=O	1%	-15%	6%	·	-2	-8
OC(CNCCNc1ncccc1C(F)(F)F)COc1ccc(F)cc1 (stereo not drawn)	11%	?	2%	?	-2	-12

Bioassay records (PubChem)
